Experimental findings from ChEMBL document CHEMBL1961873, “Compounds: GSK PKIS; Assays: Nanosyn kinase panel” (2012) are described below.

As a reminder, the inhibition is the drop in the measured response relative to a control, in per cent.

Experiment [1] has as its system Tyrosine-protein kinase ABL1 (Homo sapiens), P00519 [T315I]. The note with it: at 1 µM.
In experiment [2] the test system is Tyrosine-protein kinase ABL1 (Homo sapiens), P00519 [Y253F]. The note with it: at 0.1 µM.
Experiment [3] shares this test system. The note with it: at 1 µM.
Experiment [4] addresses Tyrosine-protein kinase ABL1 (Homo sapiens) (UniProt P00519). The note with it: at 0.1 µM.
Experiment [5] shares this target. The note with it: at 1 µM.
The target in experiment [6] is ALK tyrosine kinase receptor (Homo sapiens) (UniProt Q9UM73). The note with it: at 0.1 µM.
For experiment [7] the target is unchanged. The note with it: at 1 µM.
The target in experiment [8] is Tyrosine-protein kinase ABL2 (Homo sapiens) (UniProt P42684). The note with it: at 0.1 µM.
The target is the same in experiment [9]. The note with it: at 1 µM.
Experiment [10] concerns the target Tyrosine-protein kinase receptor UFO (Homo sapiens) (UniProt P30530). The note with it: at 0.1 µM.
For experiment [11] the target is unchanged. The note with it: at 1 µM.
The target of experiment [12] is Tyrosine-protein kinase Blk (Homo sapiens) (UniProt P51451). The note with it: at 0.1 µM.
The target is the same in experiment [13]. The note with it: at 1 µM.
Experiment [14] deals with T1, Cytoplasmic tyrosine-protein kinase BMX (Homo sapiens) (UniProt P51813).
T1 sequence (whole entry): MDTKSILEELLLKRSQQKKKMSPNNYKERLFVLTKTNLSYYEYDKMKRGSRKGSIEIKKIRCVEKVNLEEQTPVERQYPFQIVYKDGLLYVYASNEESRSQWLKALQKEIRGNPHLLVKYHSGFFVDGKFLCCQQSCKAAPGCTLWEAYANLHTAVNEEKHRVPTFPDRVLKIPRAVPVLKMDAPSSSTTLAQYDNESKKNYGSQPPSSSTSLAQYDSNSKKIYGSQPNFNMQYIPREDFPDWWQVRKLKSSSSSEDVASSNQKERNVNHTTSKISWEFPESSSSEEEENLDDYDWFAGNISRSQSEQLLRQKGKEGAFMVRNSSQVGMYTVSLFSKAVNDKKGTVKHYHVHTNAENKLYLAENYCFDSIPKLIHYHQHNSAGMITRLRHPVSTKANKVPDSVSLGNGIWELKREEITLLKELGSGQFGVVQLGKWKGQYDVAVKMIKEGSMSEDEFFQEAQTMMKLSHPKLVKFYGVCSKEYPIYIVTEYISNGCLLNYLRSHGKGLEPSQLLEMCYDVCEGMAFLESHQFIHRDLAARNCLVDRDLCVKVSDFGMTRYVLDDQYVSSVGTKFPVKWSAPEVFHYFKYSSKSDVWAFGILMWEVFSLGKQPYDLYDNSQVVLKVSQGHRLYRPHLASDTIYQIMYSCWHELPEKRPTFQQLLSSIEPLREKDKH
The note with it: at 0.1 µM.

The target of experiment [15] is T1, Cytoplasmic tyrosine-protein kinase BMX (Homo sapiens). The note with it: at 1 µM.
In experiment [16] the target is Protein-tyrosine kinase 6 (Homo sapiens) (UniProt Q13882). The note with it: at 0.1 µM.
Experiment [17] shares this target. The note with it: at 1 µM.
The target of experiment [18] is Tyrosine-protein kinase BTK (Homo sapiens) (UniProt Q06187). The note with it: at 0.1 µM.
Experiment [19] has the same target. The note with it: at 1 µM.
Experiment [20] has as its target Tyrosine-protein kinase CSK (Homo sapiens) (UniProt P41240). The note with it: at 0.1 µM.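 Also: value given is the averaged percent inhibition of CSK kinase activity, from the GSK PKIS kinase inhibitor set screening panel.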

Chain of Tyrosine-protein kinase BTK (Homo sapiens) (Q06187 whole entry): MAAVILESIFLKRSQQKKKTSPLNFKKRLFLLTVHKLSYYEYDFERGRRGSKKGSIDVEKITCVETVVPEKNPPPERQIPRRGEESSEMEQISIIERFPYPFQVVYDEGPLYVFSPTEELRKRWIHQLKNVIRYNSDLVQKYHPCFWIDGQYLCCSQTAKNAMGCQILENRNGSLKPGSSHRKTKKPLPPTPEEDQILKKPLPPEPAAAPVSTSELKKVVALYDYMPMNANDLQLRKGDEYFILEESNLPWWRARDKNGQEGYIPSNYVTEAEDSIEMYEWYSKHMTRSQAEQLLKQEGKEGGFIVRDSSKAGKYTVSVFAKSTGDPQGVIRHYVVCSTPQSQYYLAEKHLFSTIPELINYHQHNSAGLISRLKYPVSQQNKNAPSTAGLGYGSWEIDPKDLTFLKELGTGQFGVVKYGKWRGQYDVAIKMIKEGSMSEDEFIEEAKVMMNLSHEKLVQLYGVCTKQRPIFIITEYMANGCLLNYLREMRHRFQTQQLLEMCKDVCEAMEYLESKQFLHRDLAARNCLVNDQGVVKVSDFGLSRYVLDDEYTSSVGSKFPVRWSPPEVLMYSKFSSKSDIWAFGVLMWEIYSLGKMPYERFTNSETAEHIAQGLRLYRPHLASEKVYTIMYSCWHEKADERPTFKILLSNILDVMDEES
Chain of Tyrosine-protein kinase CSK (Homo sapiens) (P41240 2-450 limits assumed): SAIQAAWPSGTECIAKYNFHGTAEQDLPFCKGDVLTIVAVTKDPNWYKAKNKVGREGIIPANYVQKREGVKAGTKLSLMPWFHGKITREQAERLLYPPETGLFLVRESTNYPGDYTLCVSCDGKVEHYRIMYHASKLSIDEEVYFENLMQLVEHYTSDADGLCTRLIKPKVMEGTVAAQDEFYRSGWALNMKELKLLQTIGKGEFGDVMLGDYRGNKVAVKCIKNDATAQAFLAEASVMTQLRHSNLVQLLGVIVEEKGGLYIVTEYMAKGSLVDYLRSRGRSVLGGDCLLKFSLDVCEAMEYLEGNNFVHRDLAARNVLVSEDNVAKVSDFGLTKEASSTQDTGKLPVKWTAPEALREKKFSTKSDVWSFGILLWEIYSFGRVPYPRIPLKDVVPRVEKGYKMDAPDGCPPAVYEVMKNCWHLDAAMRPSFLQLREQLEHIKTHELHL
Chain of Tyrosine-protein kinase Blk (Homo sapiens) (P51451 2-505 limits assumed): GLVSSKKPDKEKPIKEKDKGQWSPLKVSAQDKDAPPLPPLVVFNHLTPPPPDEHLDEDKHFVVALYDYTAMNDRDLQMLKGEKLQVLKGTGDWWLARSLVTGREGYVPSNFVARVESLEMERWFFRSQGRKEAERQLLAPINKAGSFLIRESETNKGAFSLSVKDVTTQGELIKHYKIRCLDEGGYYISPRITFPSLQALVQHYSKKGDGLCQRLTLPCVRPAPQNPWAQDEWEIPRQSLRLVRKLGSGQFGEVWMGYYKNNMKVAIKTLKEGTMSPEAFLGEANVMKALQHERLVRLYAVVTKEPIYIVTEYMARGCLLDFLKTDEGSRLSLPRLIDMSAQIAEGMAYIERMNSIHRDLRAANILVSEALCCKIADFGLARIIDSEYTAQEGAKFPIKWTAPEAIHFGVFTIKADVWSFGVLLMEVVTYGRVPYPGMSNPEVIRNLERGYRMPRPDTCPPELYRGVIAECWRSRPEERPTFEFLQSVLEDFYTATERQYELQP
Chain of Tyrosine-protein kinase receptor UFO (Homo sapiens) (P30530 whole entry): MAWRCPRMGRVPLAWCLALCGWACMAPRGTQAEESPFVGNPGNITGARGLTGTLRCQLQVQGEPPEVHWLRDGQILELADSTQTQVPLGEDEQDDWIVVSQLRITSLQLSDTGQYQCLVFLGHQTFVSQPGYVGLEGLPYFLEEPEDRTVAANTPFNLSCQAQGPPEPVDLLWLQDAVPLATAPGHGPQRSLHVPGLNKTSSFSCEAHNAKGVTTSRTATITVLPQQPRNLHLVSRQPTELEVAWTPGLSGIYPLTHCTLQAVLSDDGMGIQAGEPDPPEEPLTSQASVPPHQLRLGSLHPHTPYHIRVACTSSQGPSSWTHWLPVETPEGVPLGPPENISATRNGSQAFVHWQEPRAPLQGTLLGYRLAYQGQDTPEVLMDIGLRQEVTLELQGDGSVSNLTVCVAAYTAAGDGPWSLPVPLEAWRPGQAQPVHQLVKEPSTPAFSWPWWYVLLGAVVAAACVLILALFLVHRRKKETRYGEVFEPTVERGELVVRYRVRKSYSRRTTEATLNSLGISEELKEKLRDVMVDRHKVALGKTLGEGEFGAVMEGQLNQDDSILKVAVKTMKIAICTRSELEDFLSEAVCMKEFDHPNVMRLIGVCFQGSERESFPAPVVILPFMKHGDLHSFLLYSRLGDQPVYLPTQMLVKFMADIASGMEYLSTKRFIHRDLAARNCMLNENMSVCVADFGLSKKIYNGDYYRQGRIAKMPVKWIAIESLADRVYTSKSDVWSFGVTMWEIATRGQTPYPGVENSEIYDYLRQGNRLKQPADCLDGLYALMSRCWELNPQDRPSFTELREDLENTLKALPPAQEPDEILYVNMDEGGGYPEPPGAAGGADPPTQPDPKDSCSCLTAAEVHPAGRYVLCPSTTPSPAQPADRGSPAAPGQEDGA
Chain of ALK tyrosine kinase receptor (Homo sapiens) (Q9UM73 19-1620 limits assumed): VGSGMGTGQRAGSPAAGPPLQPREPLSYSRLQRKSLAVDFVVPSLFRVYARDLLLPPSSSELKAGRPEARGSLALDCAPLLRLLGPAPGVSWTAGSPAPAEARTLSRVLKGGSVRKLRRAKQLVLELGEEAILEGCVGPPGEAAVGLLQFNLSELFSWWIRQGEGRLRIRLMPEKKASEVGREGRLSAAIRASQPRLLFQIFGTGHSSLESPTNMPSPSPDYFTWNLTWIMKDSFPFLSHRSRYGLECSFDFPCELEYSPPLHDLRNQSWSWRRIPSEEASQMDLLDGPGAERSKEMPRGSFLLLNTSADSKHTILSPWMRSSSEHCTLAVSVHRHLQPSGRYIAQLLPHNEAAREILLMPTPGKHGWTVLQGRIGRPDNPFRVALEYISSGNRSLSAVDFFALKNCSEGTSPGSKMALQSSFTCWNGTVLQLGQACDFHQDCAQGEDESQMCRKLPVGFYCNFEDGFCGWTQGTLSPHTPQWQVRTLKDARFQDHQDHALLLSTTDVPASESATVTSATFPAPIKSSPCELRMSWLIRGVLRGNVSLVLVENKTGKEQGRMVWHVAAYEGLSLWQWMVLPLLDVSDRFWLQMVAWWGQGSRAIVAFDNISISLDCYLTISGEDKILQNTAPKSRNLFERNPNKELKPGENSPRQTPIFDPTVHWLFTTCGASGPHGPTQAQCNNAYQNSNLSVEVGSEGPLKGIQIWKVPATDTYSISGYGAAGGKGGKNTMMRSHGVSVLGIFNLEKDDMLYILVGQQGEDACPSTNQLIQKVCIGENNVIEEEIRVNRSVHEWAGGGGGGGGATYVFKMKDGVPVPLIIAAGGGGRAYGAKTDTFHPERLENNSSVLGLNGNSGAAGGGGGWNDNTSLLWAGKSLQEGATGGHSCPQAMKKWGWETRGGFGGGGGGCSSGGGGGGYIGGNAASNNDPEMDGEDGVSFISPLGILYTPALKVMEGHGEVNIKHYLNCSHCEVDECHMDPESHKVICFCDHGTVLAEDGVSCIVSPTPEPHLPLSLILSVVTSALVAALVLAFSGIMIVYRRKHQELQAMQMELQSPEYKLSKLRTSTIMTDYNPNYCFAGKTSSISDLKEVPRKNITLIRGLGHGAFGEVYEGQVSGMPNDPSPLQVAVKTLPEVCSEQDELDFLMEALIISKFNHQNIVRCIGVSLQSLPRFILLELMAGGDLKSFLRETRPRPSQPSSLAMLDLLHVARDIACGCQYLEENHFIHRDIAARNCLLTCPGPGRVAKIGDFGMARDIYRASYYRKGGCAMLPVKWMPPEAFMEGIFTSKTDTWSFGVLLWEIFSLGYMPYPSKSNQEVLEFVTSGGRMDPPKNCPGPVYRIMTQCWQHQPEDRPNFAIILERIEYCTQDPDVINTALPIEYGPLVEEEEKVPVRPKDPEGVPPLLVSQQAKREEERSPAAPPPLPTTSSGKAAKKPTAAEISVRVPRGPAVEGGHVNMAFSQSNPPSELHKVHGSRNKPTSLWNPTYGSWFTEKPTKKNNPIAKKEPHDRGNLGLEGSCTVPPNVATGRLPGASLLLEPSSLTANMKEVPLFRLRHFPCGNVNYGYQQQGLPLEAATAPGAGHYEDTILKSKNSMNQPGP
Chain of Protein-tyrosine kinase 6 (Homo sapiens) (Q13882 whole entry, looked up): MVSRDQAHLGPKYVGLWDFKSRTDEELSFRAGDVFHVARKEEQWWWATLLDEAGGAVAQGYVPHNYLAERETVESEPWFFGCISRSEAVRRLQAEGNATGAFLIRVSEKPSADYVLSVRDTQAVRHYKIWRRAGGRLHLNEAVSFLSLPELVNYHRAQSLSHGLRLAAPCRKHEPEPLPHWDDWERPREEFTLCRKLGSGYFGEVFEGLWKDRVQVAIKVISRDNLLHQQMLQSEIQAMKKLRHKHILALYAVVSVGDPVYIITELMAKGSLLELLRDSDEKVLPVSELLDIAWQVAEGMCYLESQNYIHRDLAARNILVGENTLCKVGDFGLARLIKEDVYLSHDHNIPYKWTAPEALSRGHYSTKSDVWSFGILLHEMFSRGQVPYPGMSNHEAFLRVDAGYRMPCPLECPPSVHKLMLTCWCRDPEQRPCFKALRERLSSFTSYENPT

For the compound `Cc1nn(C)c2cc(N(C)c3ccnc(Nc4cccc(S(N)(=O)=O)c4)n3)ccc12`, the inhibition in experiment [1] came to 68.1%; in experiment [2] it was 45.3%; in experiment [3], 84.5%; in [4], 28.3%; in experiment [5], 74.9%; in [6], 3.45%. For the same compound, the inhibition in [7] was 19.2%; in [8], 30.2%; in [9], 74.4%; in experiment [10], -2.86%; in [11], -1.13%; in [12], 5.53%. The inhibition in [13] is 46.8%; in [14], 8.2%; in [15], 35.1%; in [16] it was 10.8%; in experiment [17], 52%; in experiment [18], -0.96%. Also, the inhibition in [19] worked out at 6.74%; in [20] it was 5.24%.
As to `CNC(=O)c1cncc(/C=C/c2c(Cl)cccc2Cl)c1`, the inhibition is 4.22% in experiment [1]; 12.5% in experiment [2]; 54.5% in experiment [3]; 8.37% in experiment [4]; 40.5% in [5]; 6% in experiment [6]. In addition, the inhibition in experiment [7] is 9.12%; in [8] it was 7.46%; in experiment [9] it was 35.7%; in [10] it was -6.04%; in [11] it was -1.76%; in experiment [12] it was -1.91%. Further, the inhibition in [13] was 5.69%; in experiment [14], 4.95%; in [15], 22.8%; in [16], 13.5%; in experiment [17] it was 56%; in experiment [18], -3.87%. Further, the inhibition in experiment [19] worked out at 0.37%; in [20], 0.49%.
Turning to `CC1=C(C(=O)Nc2ccc3[nH]ncc3c2)C(c2ccc3ccccc3c2)CC(=O)N1` (stereo not given), the inhibition in experiment [1] amounted to 22.1%; in experiment [2] it was 4%; in [3], 5.47%; in experiment [4], 2.85%; in experiment [5], 7.38%; in [6] it was 2.78%. The inhibition in [7] was 7.11%; in experiment [8] it was 3.07%; in experiment [9], 8.71%; in experiment [10], -2.62%; in [11], -3.18%; in [12], 13.4%. The inhibition in [13] was 58.5%; in experiment [14] it was -1.63%; in experiment [15] it was 3.91%; in [16] it was 3.76%; in experiment [17], 6.55%; in experiment [18], 0.23%. The values for the inhibition in experiment [19] and in [20] were 11.4% and 4.44%, respectively.
`[O-][S+]1CCN(Cc2ccc(-c3ccc4ncnc(Nc5ccc(OCc6ccccc6)c(F)c5)c4c3)o2)CC1`: the inhibition in [1] was -1.37%; in experiment [2], 2.33%; in experiment [3], -0.81%; in experiment [4], 1.83%; in experiment [5], 5.78%; in experiment [6], 1.75%. Besides, the inhibition in experiment [7] is 4.79%; in [8], 3.02%; in experiment [9], 3.87%; in experiment [10] it was -4.98%; in experiment [11], -2.42%; in experiment [12], 1.92%. In addition, the inhibition in experiment [13] was found to be 5.97%; in [14], 4.65%; in experiment [15], 5.88%; in [16], 0.34%; in experiment [17] it was 6.21%; in experiment [18], 1.11%. The inhibition in experiment [19] was 1.74%; in [20] it was 3.39%.
Consider `CC1=C(C(=O)Nc2ccc3[nH]ncc3c2)C(c2ccc(Cl)c(Cl)c2)CC(=O)N1` (stereo not given), for which the inhibition in experiment [1] is 2.96%; in experiment [2] it was 2.96%; in [3], 0.52%; in experiment [4] it was 2.43%; in experiment [5], 7.38%; in [6] it was 0.6%. The inhibition in experiment [7] was 3.88%; in [8] it was 2.19%; in experiment [9], 3.97%; in experiment [10], -2.18%; in experiment [11] it was -5.55%; in [12], 1.97%. In addition, the inhibition in [13] was 18.3%; in [14] it was -1.91%; in experiment [15], 2.22%; in experiment [16], 3.17%; in experiment [17], 3.02%; in [18], 0.53%. In addition, the inhibition came out at 3.13% in experiment [19] and 1.65% in experiment [20].
Turning to `COc1ccc(-c2coc3ncnc(N)c23)cc1`, the inhibition in experiment [1] was determined as 2.72%; in experiment [2] it was 4.98%; in [3] it was 10.8%; in [4], 3.7%; in experiment [5], 12%; in experiment [6] it was 4.4%. Besides, the inhibition in [7] is 3.97%; in experiment [8], 3.42%; in experiment [9], 8.31%; in experiment [10], -5.99%; in experiment [11], -2.11%; in experiment [12], 1.6%. The inhibition in [13] amounted to 5.06%; in experiment [14], 7.73%; in experiment [15], 6.07%; in experiment [16], 3.81%; in experiment [17] it was 11.8%; in [18] it was 0.04%. Further, the inhibition in experiment [19] was determined as 2.7%; in experiment [20] it was 2.45%.
Consider `CCc1cccc(NC(=O)Nc2ccc(Oc3ccc4nc(NC(=O)OC)[nH]c4c3)cc2)c1`, for which the inhibition in experiment [1] amounted to 51.3%; in experiment [2], 18.3%; in experiment [3], 26.6%; in [4], 7.41%; in [5], 23.8%; in experiment [6] it was 1.34%. Further, the inhibition worked out at 3.68% in experiment [7]; 14.8% in experiment [8]; 44.8% in experiment [9]; 9.63% in experiment [10]; 25.5% in [11]; 2.34% in experiment [12]. Besides, the inhibition is 0.6% in [13]; -1.67% in experiment [14]; 1.67% in experiment [15]; 1.3% in [16]; 1.76% in experiment [17]; 1.67% in [18]. The inhibition in experiment [19] amounted to 1.57%; in [20], 4.01%.
As for `NS(=O)(=O)c1ccc(N/N=C2\C(=O)Nc3ccc(C(=O)NCCc4c[nH]cn4)cc32)cc1`, the inhibition in experiment [1] is 11.6%; in experiment [2], 3.56%; in [3] it was 12.1%; in [4], 5.35%; in experiment [5] it was 15.3%; in [6], 3.67%. The inhibition in [7] was 12.9%; in experiment [8], 4.29%; in [9] it was 9.57%; in experiment [10], -2.52%; in experiment [11] it was 9.57%; in [12], 4.25%. The inhibition is 17.2% in [13]; -1.78% in experiment [14]; 6.53% in [15]; 7.16% in [16]; 5.31% in [17]; 1.88% in experiment [18]. Also, the inhibition was 1.29% in experiment [19] and 8.17% in experiment [20].
Turning to `O=C1Nc2ccc(C(=O)c3ccco3)cc2C1=Cc1cc(Cl)c(O)c(Cl)c1`, the inhibition amounted to 8.5% in experiment [1]; 5.68% in [2]; 17.9% in [3]; 4.71% in experiment [4]; 21.5% in experiment [5]; 3.92% in experiment [6]. The inhibition in experiment [7] was 20.8%; in [8], 5.9%; in experiment [9] it was 15.3%; in experiment [10] it was -4.61%; in [11] it was -5.53%; in experiment [12], 3.04%. Also, the inhibition is 19.1% in experiment [13]; -1.7% in [14]; 5.27% in [15]; 4.83% in experiment [16]; 6.88% in [17]; 1.4% in experiment [18]. For the same compound, the inhibition in [19] was found to be 1.76%; in experiment [20], 6.31%.
Regarding `CC(C)=Cc1cccc2c1/C(=N/Nc1ccc(S(N)(=O)=O)cc1)C(=O)N2`, the inhibition in experiment [1] was found to be 18.2%; in experiment [2], 4.12%; in experiment [3] it was 21.9%; in experiment [4] it was 2.44%; in experiment [5], 12.7%; in experiment [6], 2.57%. Besides, the inhibition in [7] stood at 10.4%; in experiment [8], 3.09%; in experiment [9], 14%; in [10] it was 1.02%; in experiment [11], 5.18%; in experiment [12], 3.01%. For the same compound, the inhibition in [13] was 31.1%; in experiment [14] it was -0.19%; in experiment [15] it was 6.64%; in [16] it was 1.35%; in [17], -1.64%; in experiment [18], 1.86%. The inhibition came to 3.95% in experiment [19] and 0.6% in experiment [20].
